The nature of test [1]: qHTS Assay for Lipid Storage Modulators (AID 1519; calls by dose curve; as to activity change, negative = inhibition: % is scaled to controls: 0 for no effect and ±100 for the full control effect). Particulars: Drosophila S3 cells, BODIPY lipid droplet/cell ratio, laser cytometry, cells loaded with oleic acid. An outline of the steps: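 Cells seeded at 5,000 per well were treated with compounds over a concentration series and loaded with oleic acid (400 uM, as added). Lipid droplet fluorescence (488 nm excitation, 500-530 nm channel) was read by laser-scanning cytometry and normalized to 20 uM Triacsin C.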
(qHTS replaces the single test concentration by a dilution series.)

Test [2] can be described thus: Cell Viability - LYMP2-023 (AID 975).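 Also: cellular ATP measured by luciferase luminescence as viability proxy; plate controls were DMSO only for no effect and 92 µM tetraoctylammonium bromide control for full effect; nearly all actives have a fitted effect of over 55% in size.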 An outline of the steps: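 In this qHTS, ATP-based luciferase luminescence (CellTiter-Glo) is quantified in human lymphoblastoid cells after 24 hr compound treatment at 37 C; tetraoctylammonium bromide serves as positive control. Concentration-response curves are Hill-fitted to give AC50.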
Test [3] can be described thus: Cell Viability - LYMP2-025 (AID 976).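 Also: plate controls were DMSO only for no effect and tetraoctylammonium bromide control for full effect.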 Put shortly: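 Luminescent ATP readout after 24 hr treatment of a human lymphoblastoid line (LYMP2-025, 2500 cells/well, 37 C). Reagent developed 30 min at room temperature; AC50 fitted with the Hill equation.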
Test [4] in a line: Cell Viability - LYMP2-002 (AID 977).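 Also: compound exposure lasted 24 h at 37 °C; plate controls were DMSO only for no effect and 92 µM tetraoctylammonium bromide for full effect.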 An outline of the steps: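 Human lymphoblastoid cells, 2500/well, complete medium; 5 h 37 C settle; compound 24 h 37 C; CellTiter-Glo, 30 min RT; luminescence. Decrease in ATP = cytotoxicity; AC50 via Hill equation.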
Test [5] in a line: Cell Viability - LYMP2-006 (AID 978). Also: % is scaled to controls: 0 for no effect and ±100 for the full control effect; nearly all actives have a fitted effect of over 60% in size. An outline of the steps:
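Human lymphoblastoid cells, 2500 per well, were preincubated 5 hr at 37 C, then exposed to compounds for 24 hr at 37 C in complete medium. Viability was read as intracellular ATP by CellTiter-Glo luminescence; AC50 from Hill-equation fits of qHTS concentration-response data.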

Test [6] in a line: Cell Viability - LYMP2-007 (AID 979).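 Also: cells exposed to compound for 24 h before reading; 0% = DMSO only and the negative end = 92 µM tetraoctylammonium bromide; nearly all actives have a fitted effect of over 60% in size.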 Put shortly:
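Measured via luciferase-based ATP quantitation: lymphoblastoid cells, 24 hr compound exposure at 37 C, AC50 from Hill fits.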

A short description of test [7]: Cell Viability - LYMP2-008 (AID 980). Also: % is scaled to controls: 0 for no effect and ±100 for the full control effect; nearly all actives have a fitted effect of over 60% in size. An outline of the steps: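 Measured: ATP-dependent luminescence, proportional to viable cell number, in human lymphoblastoid cells treated 24 hr with compound in complete culture medium. Values are AC50s from Hill-equation modelling of qHTS titrations.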
Test [8] in a line: Cell Viability - LYMP2-010 (AID 981). Also: % is scaled to controls: 0 for no effect and ±100 for the full control effect; nearly all actives have a fitted effect of over 55% in size. An outline of the steps:
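This 24 hr viability screen uses LYMP2-010 lymphoblastoid cells, quantifies ATP via luciferase luminescence, and derives AC50 from Hill fits of qHTS concentration-response data.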

Test [9] in a line: Cell Viability - LYMP2-012 (AID 982).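 Also: cellular ATP by luciferase luminescence where a drop means cytotoxicity; cells exposed to compound for one day before reading; 0% = DMSO only and full loss = 92 µM tetraoctylammonium bromide; nearly all actives have a fitted effect of over 55% in size.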
The nature of test [10]: Cell Viability - LYMP2-016 (AID 984). Also: % is scaled to controls: 0 for no effect and ±100 for the full control effect; nearly all actives have a fitted effect of over 55% in size. Put shortly:
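Human lymphoblastoid cells (LYMP2-016), 2500/well in complete medium, preincubated 5 hr at 37 C, then compound-treated 24 hr at 37 C. Intracellular ATP read by CellTiter-Glo luminescence after 30 min at room temperature; AC50 from Hill-equation concentration-response fits.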

A short description of test [11]: Cell Viability - LYMP2-018 (AID 985).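 Also: plate controls were DMSO only for no effect and tetraoctylammonium bromide at 92 µM for full effect; nearly all actives have a fitted effect of over 50% in size.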 An outline of the steps: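 In this qHTS viability assay, cells are treated for 24 hr and cellular ATP is quantified by luciferase-based luminescence, with tetraoctylammonium bromide as positive control.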
Test [12] in a line: Cell Viability - LYMP2-020 (AID 986). An outline of the steps: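 Cells at 2500 per well receive a 24 hr compound exposure at 37 C. Viability is measured as ATP-dependent luciferase luminescence, with AC50 modeled from qHTS concentration-response curves.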
Test [13] in a line: Cell Viability - LYMP2-024 (AID 988).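 Also: plate controls were DMSO only for no effect and 92 µM tetraoctylammonium bromide for full effect; nearly all actives have a fitted effect of over 60% in size.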 An outline of the steps:
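Cells at 2500 per well received compound for 24 hr after a 5 hr settling period. Viability was scored by CellTiter-Glo luminescence, with AC50 from Hill fits.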

Test [14] can be described thus: Cell Viability - LYMP2-026 (AID 989). Also: % is scaled to controls: 0 for no effect and ±100 for the full control effect; nearly all actives have a fitted effect of over 50% in size. Put shortly:
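Acute toxicity screen in complete culture medium, with 24 hr compound exposure at 37 C. Viability read as cellular ATP via luciferase reaction, with tetraoctylammonium bromide (6.4pM to 92 uM) as positive control.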

The nature of test [15]: Cell Viability - LYMP1-002 - Assay at 24 hr (AID 993). Also: % is scaled to controls: 0 for no effect and ±100 for the full control effect. Put shortly: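 Viability was judged from intracellular ATP using a luciferase read-out, following a 24-hour compound incubation at 37 C of lymphoblastoid cells seeded at 2500 per well. Concentration-response data were fitted to the Hill equation for AC50.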
Test [16] is described as follows: Cell Viability - LYMP1-002 - Assay at 40 hr (AID 994). An outline of the steps: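 Concentration-dependent ATP loss after 40 hr treatment at 37 C defined toxicity; AC50 values were obtained by fitting the standard Hill equation.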
In test [17] the target is Alpha-galactosidase A (Homo sapiens) (UniProt P06280). Put plainly: Counterscreen for Glucocerebrosidase Inhibitors: qHTS Assay for Human alpha-Galactosidase at pH 4.5 (AID 992). Also: 0% is about no effect. An outline of the steps: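 Each compound is preincubated briefly with 2 nM enzyme before substrate addition (80 uM); plates then sit 20 min at ambient temperature, are quenched with 1M NaOH/1M glycine, and read fluorometrically.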
(Counterscreens check selectivity or assay interference.)

In test [18] the target is alpha-glucosidase (Oryza sativa, rice) (UniProt Q653V4). The test can be described thus: Counterscreen for Glucocerebrosidase Inhibitors: qHTS Assay for Rice alpha-Glucosidase at pH 5.0 (AID 997).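 Also: 0% = full activity with enzyme and -100% = basal without enzyme.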 An outline of the steps: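 Endpoint fluorogenic assay at pH 5.0: compounds (0.7 nM to 77 uM) titrated against 4 nM rice enzyme and 400 uM 4-MU-alpha-glucoside for 20 min at room temperature; NaOH/glycine stop, read ex 365/em 440 nm, Hill-fitted AC50.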

For test [19], the target named is Alpha-galactosidase (Coffea arabica) (UniProt Q42656). Put plainly: Counterscreen for Glucocerebrosidase Inhibitors: qHTS Assay for Coffee Bean alpha-Galactosidase at pH 5.9 (AID 998).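 Also: plate controls were uninhibited enzyme for no effect and no-enzyme basal signal for full effect.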 An outline of the steps: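 Enzyme 2 nM + cpd (0.7 nM–77 uM titration) + 4-MU-alpha-Gal 80 uM, pH 5.9 citrate/Tween-20, RT 20 min, NaOH/glycine stop pH 10, fluor 365/440. Normalized to no-enzyme and full-activity controls; Hill-fit AC50.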

The mark [20] stands for this setting: measured here: cell count channel max response.
Where [21] appears, read: measured here: lipid channel max response.

From PubChem BioAssay (NCATS) come the findings set out here.

Records with an inconclusive call do not appear. Activity calls are given as the source filed them. Unless noted, calls follow the shape of the dose curve; as a rule, active = well fitted curve in the direction sought with a large enough effect; inconclusive = small, poorly fitted or top-dose-only effect, or another doubt; inactive = no such curve, though single readings can be large; an effect the other way counts as inactive or inconclusive.

Chain of Alpha-galactosidase (Coffea arabica) (Q42656 whole entry, looked up): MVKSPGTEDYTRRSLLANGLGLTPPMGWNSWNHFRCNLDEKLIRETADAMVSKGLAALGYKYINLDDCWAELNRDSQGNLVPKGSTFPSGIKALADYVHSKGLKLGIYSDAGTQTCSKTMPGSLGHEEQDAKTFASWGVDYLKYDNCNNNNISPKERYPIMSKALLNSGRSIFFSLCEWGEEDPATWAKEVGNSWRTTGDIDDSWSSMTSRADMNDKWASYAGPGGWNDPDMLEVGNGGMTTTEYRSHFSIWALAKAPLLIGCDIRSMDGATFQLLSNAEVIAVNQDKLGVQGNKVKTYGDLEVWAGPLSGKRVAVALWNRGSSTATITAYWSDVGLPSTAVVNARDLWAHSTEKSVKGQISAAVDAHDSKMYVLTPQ
Chain of Alpha-galactosidase A (Homo sapiens) (P06280 whole entry, looked up): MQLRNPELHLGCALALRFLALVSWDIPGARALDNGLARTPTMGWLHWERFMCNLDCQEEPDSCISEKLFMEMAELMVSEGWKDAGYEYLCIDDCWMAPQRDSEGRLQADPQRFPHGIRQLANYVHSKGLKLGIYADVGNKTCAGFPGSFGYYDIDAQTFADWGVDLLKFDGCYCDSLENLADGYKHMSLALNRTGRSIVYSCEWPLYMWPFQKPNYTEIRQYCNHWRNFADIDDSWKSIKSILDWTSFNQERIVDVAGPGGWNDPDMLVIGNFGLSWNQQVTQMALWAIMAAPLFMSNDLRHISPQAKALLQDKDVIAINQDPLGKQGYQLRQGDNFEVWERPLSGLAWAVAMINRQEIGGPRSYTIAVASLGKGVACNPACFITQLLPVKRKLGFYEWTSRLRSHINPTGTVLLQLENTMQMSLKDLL

In the case of `CC(N)Cc1ccc(O)cc1` (centres undefined), the activity change, negative = inhibition in test [1] (at 57.5 µM (top of the series)) was 1.02% (inactive). The max response in test [1] (setting [20]) was 11.5%; in test [1] (setting [21]), 13.9%.

Turning to `CCCC(C)C1(CC)C(=O)NC(=O)NC1=O` (centres undefined), in [1] (at 57.5 µM (top of the series)), the activity change, negative = inhibition is 5.49% (inactive). Besides, the max response in test [1] (setting [20]) was -11.5%; in test [1] (setting [21]) it was -3.32%.

`COC1=CC(=O)O[C@@H](/C=C/c2ccccc2)C1`: the Potency result in test [2], in test [3], in [4], in test [5], in test [6] and in test [7] was “inactive” in each case. In addition, the Potency entry in test [8], in test [9], in [10], in [11], in [12] and in [13] was “inactive” in each case. Also, the Potency entry in test [14], in test [15] and in test [16] was “inactive” each time.

In the case of `CN1[C@@H]2CC[C@H]1CC(OC1c3ccccc3CCc3ccccc31)C2` (some centres undefined), the activity change, negative = inhibition in [1] (at 25.7 µM (top of the series)) was -3.36% (inactive). In addition, the max response in test [1] (setting [20]) is -5.63%; in test [1] (setting [21]), -11.3%.

Turning to `C=CCC1(C(C)CCC)C(=O)N=C(S)NC1=O` (centres undefined), in test [1] (at 57.5 µM (top of the series)), the activity change, negative = inhibition is 5.57% (inactive). Besides, the max response in [1] (setting [20]) was 14.6%; in [1] (setting [21]) it was 20.4%.

In the case of `NC(=O)c1ccc(OCC(O)CN2CC=C(c3ccc(F)cc3)CC2)cc1` (centres undefined), the activity change, negative = inhibition in [1] (at 57.5 µM (top of the series)) is -3.69% (inactive). For the same compound, the max response in test [1] (setting [20]) was -43.3%; in [1] (setting [21]) it was -42.5%.

As for `ClC=C(Cl)Cl`, the Potency entry in test [2], in test [3], in test [4], in [5], in test [6] and in test [7] was “inactive” throughout. Moreover, the Potency result in test [8], in test [9], in [10], in test [11], in [12] and in test [13] was “inactive” each time. The Potency result in test [14], in test [15] and in [16] was “inactive” throughout.

For `Clc1ccc(N2C[C@H]3CC[C@@H](C2)N3)nn1`, the result in test [17], in test [18] and in test [19] was inactive.

Regarding `N#CCCN`, the call in test [17] and in test [19] was inactive.

On to `[O]=[Cd]`, for which the Potency entry in [2], in [3], in test [4], in test [5], in [6] and in test [7] was “inactive” each time. Further, the Potency result in [8], in test [9], in test [10], in test [11], in test [12] and in [13] was “inactive” in each case. For the same compound, the Potency result in [14], in test [15] and in test [16] was “inactive” in each case.

Take `CCOC(=O)c1ccccc1C(=O)OCC`: the Potency result in test [2], in test [3], in test [4], in [5], in test [6] and in [7] was “inactive” in each case. In addition, the Potency entry in test [8], in test [9], in test [10], in [11], in [12] and in [13] was “inactive” each time. In addition, the Potency entry in [14], in [15] and in test [16] was “inactive” each time.

In the case of `O=[N+]([O-])c1ccc(F)c([N+](=O)[O-])c1`, the Potency result in test [3], in test [4], in test [5], in [9], in test [10] and in [12] was “inactive” each time. The Potency entry in test [14], in test [15] and in [16] was “inactive” throughout.

As for `ClC(Cl)(Cl)Cl`, the Potency entry in test [2], in test [3], in test [4], in [5], in [6] and in [7] was “inactive” throughout. Also, the Potency entry in test [8], in test [9], in [10], in test [11], in [12] and in [13] was “inactive” each time. Further, the Potency entry in [14], in test [15] and in [16] was “inactive” in each case.

As for `Clc1ccccc1Cl`, the Potency result in test [2], in test [3], in test [4], in test [5], in test [6] and in test [7] was “inactive” throughout. Besides, the Potency entry in test [8], in [9], in test [10], in test [11], in test [12] and in [13] was “inactive” throughout. In addition, the Potency result in [14], in test [15] and in test [16] was “inactive” in each case.

As for `CCCCCl`, the Potency entry in test [2], in [3], in test [4], in test [5], in test [6] and in [7] was “inactive” in each case. In addition, the Potency result in test [8], in test [9], in test [10], in test [11], in [12] and in [13] was “inactive” in each case. Besides, the Potency entry in [14], in [15] and in test [16] was “inactive” in each case.

In the case of `C=CCN=C=S`, the Potency result in test [2], in [3], in test [4], in test [5], in test [6] and in test [7] was “inactive” throughout. In addition, the Potency result in test [8], in test [9], in test [10], in test [11], in [12] and in test [13] was “inactive” each time. The Potency result in [14], in test [15] and in test [16] was “inactive” in each case.
